# Screening data: PubChem, The Scripps Research Institute Molecular Screening Center
# NCOA2 inhibitor = inhibition of GAL4-SRC2 driven luciferase reporter, primary screen, SRC2 inhibitor project, cell-based, luminescence | Nuclear receptor coactivator 2 (Homo sapiens), Q15596 | HEK293 GAL4-SRC2 luciferase reporter | inhibition, % at 9 µM | 370,000 tested, 0.17% active | AID 651957, 2012;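 active means inhibition above the mean inhibition of all tested compounds plus 3 SD, set per campaign, cut at about 52% in these data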;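 further: 0% = DMSO treated cells and 100% = cells given Gossypol at 36 µM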
# COUP-TFII inh = NR2F2 transcriptional activity inhibitors, primary screen, cell-based, luciferase reporter, HEK293T, luminescence | AID 686940, 2013 | 370,000 tested, 0.7% active | COUP transcription factor 2 (Homo sapiens), P24468 | HEK293T NGFI-A luciferase reporter | inhibition, % at 8.6 µM;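 active means inhibition above a per-plate cutoff, mean inhibition of test wells between control levels plus 3 SD, cut at about 38% in these data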;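 further: cells cotransfected with COUP-TFII expression vector driving the NGFI-A reporter; 0% = median of COUP-TF2 test wells and 100% = reporter-only cells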
# SRC1 inh = SRC1 coactivator transcriptional activity inhibitors, primary screen, cell-based, luminescence. HEK293 GAL4-SRC1 luciferase reporter. inhibition, % at 3.6 µM. 360,000 tested, 0.12% active;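 active means inhibition above the campaign mean plus 3 SD, with each screening campaign given its own cutoff, cut at about 60% in these data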;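 further: 0% = DMSO treated cells and 100% = gossypol at 36 µM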
# SRC3 inh = SRC3 coactivator transcriptional activity inhibitors, primary screen, cell-based, luminescence. Nuclear receptor coactivator 3 (Homo sapiens), Q9Y6Q9. HEK293 GAL4-SRC3 luciferase reporter. inhibition, % at 3.6 µM. 360,000 tested, 0.17% active. AID 588352, 2011;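 active means inhibition above a per-campaign cutoff, the mean of all compounds plus 3 SD, cut at about 60% in these data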;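 further: 0% = DMSO-treated cells and 100% = gossypol-treated cells at 36 µM; higher means less SRC3-driven luciferase light from the GAL4 reporter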
# NR5A2 inv ag = LRH-1 (NR5A2) inverse agonists, primary screen, cell-based, luminescence, HEK293T, StAR-luciferase reporter | Nuclear receptor subfamily 5 group A member 2 (Homo sapiens), O00482 | LRH-1 transfected, 24 h | inhibition, % at 3.6 µM | 360,000 tested, 0.13% active | AID 602396, 2012;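 active means inhibition above the mean inhibition of all tested compounds plus 3 SD, cut at about 73% in these data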;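 further: 0% = DMSO wells and 100% = reporter-only cells lacking LRH-1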
# Gal4-VP16 ctr = Gal4-VP16 luciferase reporter inhibitors, counter-screen for COUP-TFII antagonist project, cell-based, luminescence, HEK293; inhibition, % at 8.5 µM; 2,500 tested, 25% active; shares compounds with COUP-TFII inh; AID 687007, 2013; in the data active means inhibition above about 13%
# COUP-TFII conf = NR2F2 transcriptional activity inhibitors, confirmation, cell-based, luciferase reporter, HEK293, triplicate; shares compounds with COUP-TFII inh; HEK293 NGFI-A luciferase reporter, luminescence; inhibition, % at 8.5 µM; 2,500 tested, 45% active;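 active means mean inhibition over three repeats above a set limit taken from the earlier primary screen, cut at about 38% in these data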;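 further: 100% = cells given the luciferase reporter alone without the COUP-TF2 vector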
# * = called active by the depositor; nt = no result given. Rows were chosen to be rich in hits. Some 0.84% of all compounds tested hit in one or more screens of this group.
SMILES,NCOA2 inhibitor,COUP-TFII inh,SRC1 inh,SRC3 inh,NR5A2 inv ag,Gal4-VP16 ctr,COUP-TFII conf
Cc1ccccc1C(=O)N1Cc2cnnn2-c2ccccc2C1C#N (stereo unspecified),23,15,9,2,9,nt,nt
Cc1ccc(C2N(c3ccccn3)C(=O)C3CCCN32)o1 (stereo unspecified),-26,4,8,1,3,nt,nt
CC[C@H](C)[C@@H]1OC(=O)[C@H](C(C)C)N(C)C(=O)[C@H](C(C)C)NC(=O)[C@@H](C)[C@@H](CCCC#CBr)OC(=O)[C@H](C(C)C)N(C)C(=O)C2CCCN2C1=O (stereo partly specified),nt,25,nt,nt,nt,nt,nt
c1cncc(-c2ccc3n2Cc2cnnn2-c2ccccc2-3)c1,37,6,nt,nt,nt,nt,nt
O=C1CN=C(c2ccc[nH]2)c2cc(Cl)ccc2N1,53*,3,53,51,40,nt,nt
CCOC(=O)C(O)(c1ccc(NC(=S)NC(=O)c2ccc(Cl)cc2Cl)c(C)c1)C(F)(F)F (stereo unspecified),22,38*,23,24,5,-4,19
CC(=O)c1cn(Cc2ccccc2C#N)c2ccccc12,27,47*,6,28,45,2,53*
CCCc1nc2ccc(Br)cc2c(=O)n1-c1ccc([N+](=O)[O-])c(C(F)(F)F)c1,6,18,35,64*,6,nt,nt
C[C@@H]1CC[C@H]2[C@@H](C)C(=O)O[C@@H]3O[C@@]4(C)CC[C@@H]1[C@]32OO4,9,2,6,-2,23,nt,nt
O=C1NC(=O)C(Cc2ccccc2)(Cc2ccccc2)C(=O)N1Cc1ccccc1,-10,9,11,5,-3,nt,nt
CC1=CC2OC3CC4OC(=O)C=CC=CC(=O)OCCC(C)C(O)C(=O)OCC2(CC1O)C4(C)C31CO1 (stereo unspecified),nt,nt,94*,93*,97*,nt,nt
COC(=O)C12OCC34C(CC5C(C)=C(O)C(=O)CC5(C)C3C(O)C1O)OC(=O)C(OC(=O)/C=C(\C)C(C)C)C24 (stereo unspecified),74*,94*,96*,94*,98*,20*,88*
CCC(C)NC(=O)CCC(=O)OC1O[C@H]2OC3(C)CC[C@H]4[C@H](C)CCC(C1C)C24OO3 (stereo partly specified),10,51*,62*,77*,91*,12,49*
COC1=C(C)C(=O)C2=C(C1=O)C(CO)N1C(C#N)C3CC4C(C1C2N1CCOC41)N3C (stereo unspecified),56*,1,76*,83*,63,nt,nt
CN=C1CN(O)C(c2ccccc2)=c2cc(Cl)ccc2=N1,-22,6,6,14,-7,nt,nt
CCC(=NCCc1c[nH]c2ccccc12)c1c(O)n(-c2ccc(C)cc2)c(=O)[nH]c1=O,-11,-3,-15,0,-8,nt,nt
C=C(C)CSc1nnc([C@@H](N)Cc2c[nH]c3ccccc23)o1,16,-5,-12,11,11,nt,nt
CCCCn1c(NC(=O)c2ccco2)c(C(=O)OCC)c2nc3ccccc3nc21,0,44*,3,-5,31,0,2
NC(=O)c1cc(N2CC2)c([N+](=O)[O-])cc1[N+](=O)[O-],-31,7,-20,4,4,nt,nt
COc1ccc2c(c1)[nH]c1c(C)nccc12,48,31,71*,73*,38,nt,nt
CN1OC[C@@H]2CN3C4(C[C@@H]21)c1ccccc1C3(c1ccccc1)c1ccccc14,-14,16,nt,nt,nt,nt,nt
O=Cc1cn(Cc2cccc([N+](=O)[O-])c2)c2ccccc12,32,14,41,30,81*,nt,nt
CC(C)C(O)(C(=O)OCC1=CCN2CCC(O)C12)C(C)O (stereo unspecified),-14,6,10,-20,5,nt,nt
O=C(c1ccc(Cl)cc1)C1CCCN(Cc2cccc3ncccc23)C1 (stereo unspecified),33,41*,4,17,-2,12,45*
c1ccc2c(c1)[IH]c1ccccc1-2,-97,59*,19,19,67,nt,nt
SMILES,NCOA2 inhibitor,COUP-TFII inh,SRC1 inh,SRC3 inh,NR5A2 inv ag,Gal4-VP16 ctr,COUP-TFII conf
CCC(C)C(NC(=O)CCCNC(=O)CCC(=O)OC1O[C@H]2OC3(C)CC[C@H]4[C@H](C)CCC(C1C)C24OO3)C(=O)O (stereo partly specified),-24,49*,47,68*,90*,-1,46*
Cc1cccc(Cn2cc(C=O)c3ccccc32)c1,30,5,13,17,28,nt,nt
CC(=O)NNC(=O)CN1C(=O)CN=C(c2ccccc2)c2cc(Br)ccc21,6,6,0,5,-17,nt,nt
CC[C@@]1(O)C(=O)OCc2c1cc1n(c2=O)Cc2cc3c(NC(=O)CN)cccc3nc2-1,7,-27,26,44,46,nt,nt
CC[n+]1c(/C=C/C=C/c2ccc(N(C)C)cc2)sc2ccccc21,-21,79*,34,62*,59,23*,82*
CC(=O)OC1(C)CC(C)C(=O)C(C(O)CC2CC(=O)NC(=O)C2)C1 (stereo unspecified),65*,91*,96*,95*,103*,15*,84*
C[C@]12CCC3C(C1CCC2=O)[C@H](O)C[C@H]1C[C@@H](O)CC[C@]31C (stereo partly specified),-10,4,-13,3,-3,nt,nt
CC[C@@H](O)C[C@H]1CCC[C@@]2(C[C@@H]3OC(=O)/C=C/[C@@](C)(O)[C@@H](O)[C@H](C)[C@@H](O)[C@H](OC4CCC(N(C)C)C(C)O4)[C@@H](O)[C@](C)(O)CCCCC/C=C/[C@@H]4CC(C)(C)O[C@@]4(O)C[C@H](O2)[C@H]3C)O1 (stereo partly specified),-17,80*,69*,73*,92*,3,73*
Cc1ccccc1CN1Cc2cnnn2-c2ccccc2C1C#N (stereo unspecified),48,39*,19,14,-17,5,2
CC(=O)c1cn(Cc2ccccc2F)c2ccccc12,-2,54*,35,25,38,10,48*
